Source: PMC4336329 (PLoS ONE, 2015)
Out of some 310,000 compounds screened, about 14,000 (4.5%) showed an effect of 50% or more. Effects have a minus sign here. Only a selection was taken, and strong results are over-represented in it overall.

These compounds were tested against human ether-à-go-go-related gene (hERG) potassium channel (human, UniProt Q12809) (assay: primary screen, population patch clamp on CHO cells stably expressing hERG; higher = less effect of the substance).
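Note: peak tail current of the secondary pulse compared with the same well before compound.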

Sequence of human ether-à-go-go-related gene (hERG) potassium channel (Q12809 whole entry, looked up): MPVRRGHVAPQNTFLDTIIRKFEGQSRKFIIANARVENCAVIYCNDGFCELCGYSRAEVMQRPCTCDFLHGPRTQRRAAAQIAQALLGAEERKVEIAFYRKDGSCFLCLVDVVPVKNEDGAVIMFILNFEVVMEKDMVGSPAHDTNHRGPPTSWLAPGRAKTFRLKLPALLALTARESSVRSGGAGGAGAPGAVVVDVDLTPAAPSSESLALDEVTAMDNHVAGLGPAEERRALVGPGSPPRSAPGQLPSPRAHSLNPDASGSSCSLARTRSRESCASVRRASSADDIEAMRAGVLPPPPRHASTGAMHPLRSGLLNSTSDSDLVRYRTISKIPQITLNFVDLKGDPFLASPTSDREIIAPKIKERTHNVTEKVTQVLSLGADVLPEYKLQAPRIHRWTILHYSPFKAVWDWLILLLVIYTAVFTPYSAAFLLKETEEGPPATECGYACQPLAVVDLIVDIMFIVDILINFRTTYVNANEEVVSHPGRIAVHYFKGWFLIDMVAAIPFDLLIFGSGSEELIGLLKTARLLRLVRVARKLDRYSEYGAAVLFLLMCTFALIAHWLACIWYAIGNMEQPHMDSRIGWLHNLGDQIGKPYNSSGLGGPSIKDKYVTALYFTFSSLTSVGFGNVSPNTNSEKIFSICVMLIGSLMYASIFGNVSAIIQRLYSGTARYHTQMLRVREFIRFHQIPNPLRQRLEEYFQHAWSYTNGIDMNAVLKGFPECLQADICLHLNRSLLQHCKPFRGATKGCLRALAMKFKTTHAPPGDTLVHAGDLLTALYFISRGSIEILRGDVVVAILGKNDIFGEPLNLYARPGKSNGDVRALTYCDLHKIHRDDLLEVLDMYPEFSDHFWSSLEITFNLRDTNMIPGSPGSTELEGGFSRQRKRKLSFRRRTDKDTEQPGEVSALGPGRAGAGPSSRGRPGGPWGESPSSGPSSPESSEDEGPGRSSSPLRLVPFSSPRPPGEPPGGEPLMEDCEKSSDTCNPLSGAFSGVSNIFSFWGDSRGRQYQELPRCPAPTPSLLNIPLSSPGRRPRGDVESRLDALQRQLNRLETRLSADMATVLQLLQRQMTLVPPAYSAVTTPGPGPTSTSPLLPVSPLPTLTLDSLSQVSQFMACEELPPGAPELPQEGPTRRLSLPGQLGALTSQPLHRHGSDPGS

SMILES	hERG current change (%, negative = inhibition) at 10uM
O=C(c1cc(COc2ccc(F)cc2F)on1)N1CCN(C2CCCC2)C(=O)C1	-25.8%
CCOC(=O)c1oc2ccccc2c1COC(=O)C(C)NC(=O)c1ccco1 (centres unmarked)	-16.5%
Cc1ccc2oc(C(=O)N3CCN(CCO)CC3)c(C)c2c1	13.7%
CCCn1nc(NC(=O)CC(C)C)c2cc3ccccc3nc21	12%
CC(C)(C)NC(=O)/C(=C\C=C\c1ccccc1)NC(=O)c1ccc([N+](=O)[O-])cc1	-35.1%
CCN(CC)CCn1c2ccc(Cl)cc2c2nc(C)sc21.Cl	-68.2%
COC(=O)c1nnn(-c2ccccc2)c1N	-7.91%
COc1ccc2[nH]c3c(NCCCN4CCCC4=O)ncnc3c2c1	-14.6%
CC1CCCC/C1=N\NC(=S)Nc1cccnc1 (centres unmarked)	15.8%
O=C(OCC(=O)c1ccc(Cl)cc1Cl)c1cnccn1	-58.3%
Cc1ccccc1C(=O)c1cccn1CC(=O)NCCCN1CC(C)CC(C)C1 (centres unmarked)	-72.1%
CCS(=O)(=O)Nc1cccc(C(=C2CCCCC2)c2cnc[nH]2)c1	-30.2%
CCCCOc1ccc(C(=O)N/C(=C/C=C/c2ccccc2)C(=O)NCCO)cc1	-9.18%
CN(C)C(=O)c1cc(Cl)ccc1Sc1cc(Cl)ccc1Cl	-6.03%
CCCC(=O)C1=C(O)C(C(=O)OC)C(C)(C)CC1=N (centres unmarked)	19.9%
COC(=O)c1ccc2nc(NC(=O)C3CC3)sc2c1	14%
COc1cccc(NC(=O)[C@@H]2CCCN2S(=O)(=O)c2cccc3cccnc23)c1	-5.87%
O=C(CN1CCN(Cc2ccccc2)CC1)Nc1ccc([N+](=O)[O-])cc1C(=O)Nc1ccccc1F	-77.5%
O=C(COc1ccccc1Cl)Nc1ccc2c(c1)OCO2	11.1%
Cc1ccccc1NC(=S)NCC1CCN(C(C)c2ccccc2)C1 (centres unmarked)	6.64%
CCc1ccc2oc(-c3ccc(OC)cc3)cc(=[NH+]c3c(C)n(C)n(-c4ccccc4)c3=O)c2c1.F[B-](F)(F)F	-71.7%
CSCC[C@H](NC(=O)C(C)Oc1ccc(Cl)cc1)c1nc2ccccc2[nH]1 (some centres unmarked)	-7.16%
CCc1c(C(=O)NCCc2cccc(C)c2)[nH]c(C)c1C(C)=O	12.2%
CCOC(=O)c1snc(C(=O)NC2CCCCC2)c1N	-6.13%
Cl.NC(CO)C12CC3CC(CC(C3)C1)C2 (centres unmarked)	9.97%
CC(=O)Nc1cc(C(=O)N2CCc3ccccc3C2)ccc1Sc1ccc(Cl)cc1	-45%
O=C(CSc1ccc(Cl)cc1)NNC(=O)c1cccnc1	-21%

SMILES	hERG current change (%, negative = inhibition) at 10uM
Cc1cccc(N2CCN(c3cc(C)nc4nnnn34)CC2C)c1 (centres unmarked)	-53.1%
COc1ccc2cc1Oc1ccc(cc1)C[C@H]1c3cc(c(OC)cc3CCN1C)Oc1c(OC)c(OC)cc3c1[C@H](C2)N(C)CC3	-37.4%
O=C(NCc1cccc(Br)c1)C1CC2Cn3c(nc4ccccc43)C2N1Cc1ccccc1 (centres unmarked)	-74.2%
O=C(NCC1CCCO1)c1ccccc1-c1nc(-c2ccc(F)cc2)no1 (centres unmarked)	-31.1%
CC(=O)N(C)c1ccc(N=Cc2c(O)ccc3ccccc23)cc1	-20.9%
O=C(CN1CCN(CC(=O)Nc2ccccc2C(F)(F)F)CC1)Nc1ccccc1F	-30.2%
O=C(Nc1cccc(F)c1)C1CCN(C(=O)c2ccc(Cl)cc2)CC1	-49.4%
c1ccc(N2CCN(c3nnnn3-c3ccccc3)CC2)cc1	-11.2%
O=C(/C=C/c1ccco1)Nc1ccc(Oc2ccc(Cl)cc2)cc1	16.1%
Cl.N=c1sccn1CC(=O)Nc1ccc(Cl)cc1[N+](=O)[O-]	-21%
COc1ccc(CNS(=O)(=O)c2cc(-c3cc(C)no3)ccc2C(C)C)cc1	-14.9%
COc1ccc(NC(=O)c2nc[nH]c2C(=O)N2CCN(c3ccccc3)CC2)cc1	3.64%
CCC1(CC)C(=O)C2=C3C1[C@H](C(=O)OC)C=C(C(=O)OC)C[C@H]3[C@H]1C(=O)N(CC(=O)OC)C(=O)[C@H]1[C@H]2C (some centres unmarked)	5.84%
COc1ccc(Cl)cc1NC(=O)CN(C)CC(=O)Nc1cc(OC)c(OC)c(OC)c1	-8.72%
O=C(CCn1c(=O)oc2ccccc21)Nc1ccc(C(=O)O)cc1	-45%
C=CCn1c(SCC(=O)N(CC)C2CCS(=O)(=O)C2)nnc1-c1ccccc1 (centres unmarked)	-2.7%
Cc1ccc(Cl)cc1N1CCN(C(=O)c2noc(C)c2[N+](=O)[O-])CC1	1.15%
CCOc1ccc2ccccc2c1CNCCc1ccc(S(N)(=O)=O)cc1.Cl	-73.1%
Cc1cc2c(cc1S(=O)(=O)Nc1ccc(OC(F)(F)F)cc1)OCC(=O)N2	-42.5%
CCCn1c(N)c(N(CCOC)C(=O)c2ccc([N+](=O)[O-])c(C)c2)c(=O)[nH]c1=O	35.8%
CC(C)Oc1ccccc1/C=N/NC(=O)C1CC1	7.57%
Cc1ccc(N(C(=O)CNC(=O)c2ccco2)C(C(=O)NC2CCCC2)c2cccnc2)c(C)c1 (centres unmarked)	10.1%
COc1ccc(/C=N/Nc2nnc(Cc3ccccc3)c(=O)[nH]2)cc1OC	-61.4%
COc1cc2[nH]c3c(=O)n(CCN(C(C)C)C(C)C)cnc3c2cc1OC	-13.3%
Cc1cccc(NC2=NC(C)(C)N=C(N)N2)c1C	16.5%
COC(=O)c1c(N)n(Cc2ccc(OC)cc2)c2nc3ccccc3nc12	-34.1%
